# VACV mCherry inh: inhibitors of vaccinia virus infection (mCherry reporter signal); Vaccinia virus mCherry reporter infection, fluorescence; Potency, µM (highest dose often 36.5 µM), for the others: at the highest dose activity change, negative = inhibition, most hits filed as inhibitors; hit rate 0.63% among 310,000; calls by dose curve; tested in A549 cells; further: potency means the concentration at half of the fitted maximal effect; on the % scale 0 is the no-effect control and ±100 the full control effect; nearly all actives have a fitted effect of over 35% in size
# HCMV antiviral: blocks human cytomegalovirus replication | HFF cells, HCMV-luciferase reporter, 72 h; stronger effect = lower value | activity change, negative = inhibition, % at 57.5 µM | hit rate 4.5% among 410,000; in the data active means activity change below about -60%; inconclusive means no clear call, values can overlap the other calls; inactive means above about -39%; further: on the % scale 0 is the no-effect control and ±100 the full control effect
#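 Human foreskin fibroblasts infected with luciferase-reporter HCMV at MOI 1 PFU/cell, compounds at two doses. Luciferase measured 72 h post infection; normalized to buffer-only basal and Salinomycin (10uM) controls.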
# HCV inh: blocks hepatitis C virus; hit rate 3.4% among 340,000; Huh7.5.1 HCVcc-Cre infection, luciferase reporter, 44 h; Potency, µM (top dose mostly 41.8 µM), inactives show top-dose activity change, negative = inhibition, actives largely listed as inhibitors; further: potency means the concentration at half of the fitted maximal effect; on the % scale 0 is the no-effect control and ±100 the full control effect
#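 HCVcc-Cre virus at an moi near 0.5 was added right after compound to cells cultured 4 h from seeding (1,000 cells/well). Luciferase activity was determined 44 h later, 15 min after substrate addition at RT.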
# VACV Venus inh: inhibitors of vaccinia virus (Venus reporter); Vaccinia virus Venus reporter expression, fluorescence; Potency, µM (highest dose often 36.5 µM), inactives show top-dose activity change, negative = inhibition, actives largely listed as inhibitors; hit rate 0.46% among 330,000; AID 720580; calls by dose curve; tested in A549 cells; further: potency means the concentration at half of the fitted maximal effect; on the % scale 0 is the no-effect control and ±100 the full control effect; nearly all actives have a fitted effect of over 30% in size
# FMDV inh: blocks foot and mouth disease virus. FMDV antiviral cell-based qHTS. Potency, µM (series often up to 57.9 µM), inactives show at the highest dose activity change, negative = inhibition, hits mostly inhibitors. hit rate 1.2% among 410,000; calls by dose curve; tested in HEK293T cells; further: read-out not given here; potency means the concentration at half of the fitted maximal effect; on the % scale 0 is the no-effect control and ±100 the full control effect; nearly all actives have a fitted effect of over 45% in size
# HCV inh confirm: confirmation of hepatitis C virus inhibitors; shares compounds with HCV inh; HCVcc-Cre infectious virus cell assay, luciferase, inhibition; Potency, µM (doses to about 41.8 µM), for the others: at the highest dose activity, negative = inhibition, hits mostly inhibitors; hit rate 78% among 640; AID 720575; further: potency means the concentration at half of the fitted maximal effect; nearly all actives have a fitted effect of over 80% in size
# HCV cytotox: counter-screen for HCV inhibitors: host cell cytotoxicity | shares compounds with HCV inh | HCV host cell line cytotoxicity counterscreen | Potency, µM (titrated, usually from 41.8 µM), for inactives: at the highest dose activity change, negative = cytotoxicity, most hits filed as inhibitors | hit rate 22% among 640 | AID 720576;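 further: potency means the concentration at half of the fitted maximal effect; 44 h compound exposure; on the % scale 0 is the no-effect control and ±100 the full control effect; nearly all actives have a fitted effect of over 55% in size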
# Numbers without * were called inactive; i = inactive; ? = inconclusive; · = no result shown. The list is not random: actives were taken first. Their share in the collection is about 7.3%. Unless noted, the call rests on the fitted dose curve; in most records, active means well fitted curve in the direction sought with a large enough effect; inconclusive means small, poorly fitted or top-dose-only effect, or another doubt; inactive means no such curve, though single readings can be large; an effect the other way counts as inactive or inconclusive.
SMILES,VACV mCherry inh,HCMV antiviral,HCV inh,VACV Venus inh,FMDV inh,HCV inh confirm,HCV cytotox
COc1ccc(C(=O)c2ccc(N(C)C)cc2)c2ccccc12,?,-77*,?,?,·,-22%,-19%
COc1ccc([N+](=O)[O-])cc1NC(=O)c1ccco1,-3%,-24,?,-7%,-17%,?,18%
Cc1ccc(S(=O)(=O)N(C)C)cc1-n1c(SCC(=O)Nc2ccc(F)cc2Cl)nc2ccccc2c1=O,-15%,-34,1.3µM*,-14%,-28%,14µM*,38%
COc1ccc(CN(C(=O)c2cccs2)C(C(=O)NC2CCCCC2)c2ccc3ncccc3c2)cc1 (stereo unspecified),-6%,-20,-8%,0%,-13%,·,·
Cc1ccccc1-c1nc2c3c(-c4ccccc4)c(-c4ccccc4)oc3ncn2n1,-11%,16,·,-7%,29%,·,·
COCc1cc(C)nc2sc(C(=O)Nc3ccccc3O)c(N)c12,-23%,-24,·,-17%,21%,·,·
NC(=O)c1ncn([C@@H]2O[C@H](CNCc3ccc(-c4cc(C(F)(F)F)ccc4Cl)o3)[C@@H](O)[C@H]2O)n1,i,3,3.2µM*,0%,-17%,-17%,0.025µM*
CCC(=O)Nc1cc2c(cc1C(=O)CC)OCCO2,-15%,28,5.6µM*,-10%,-24%,13µM*,20%
CC(C)(C)C(=O)Nc1cccc(-c2nc3ccccc3c(=O)o2)c1,-17%,11,23%,-12%,·,·,·
Cc1ccc(C(=O)c2cc([N+](=O)[O-])ccc2N2CCCCC2)c(C)c1,?,-92*,?,?,?,?,-39%
CCc1ccc(OCC(O)CN2CCC(CN3C(=O)c4cccc5cccc(c45)C3=O)CC2)cc1 (stereo unspecified),-13%,20,6.3µM*,-4%,-28%,7µM*,14µM*
c1ccc2c(c1)CCN(c1ncnc3c1[nH]c1ccccc13)C2,·,-66*,2.5µM*,·,11µM*,2.8µM*,6.3µM*
COc1ccc(C(=O)CSc2nc(-c3ccccn3)nc(C)c2Cl)cc1,?,?,4.5µM*,?,?,22µM*,4.4µM*
Oc1ccc(CN2CCN(c3ccccc3)CC2)c2cccnc12,-27%,·,7.9µM*,-22%,-21%,7µM*,22µM*
CN(C)S(=O)(=O)c1cccc(C(=O)Nc2ccc(Cl)cn2)c1,?,-16,-29%,-11%,·,·,·
O=C(/C=C/c1ccc(C(F)(F)F)cc1)OC(C(=O)NC1CC1)c1ccccc1 (stereo unspecified),11%,·,·,-8%,·,·,·
COc1ccc(Cl)cc1NC(=O)c1ccoc1C,·,26,5.6µM*,?,-8%,14µM*,8%
COc1ccc(-n2c(SCc3ccccc3F)nc3c([nH]c4ccccc43)c2=O)cc1OC,-29%,3,·,-27%,?,·,·
O=C(NCCC(NS(=O)(=O)OCC(Cl)(Cl)Cl)c1ccccc1)C(F)(F)F (stereo unspecified),?,28,17%,-19%,-18%,·,·
CCOC(=O)N1CCC(Nc2c(-c3ccc(C)c(C)c3)c(=O)c2=O)CC1,·,-21,-26%,·,-29%,·,·
Clc1ccc2c(c1)C(OC1CN3CCC1CC3)c1ccccc1CS2 (stereo unspecified),?,-35,10µM*,?,?,16µM*,?
O=C1C(=O)N(C2CCN(C(=O)c3cccc(Cl)c3)CC2)CCN1Cc1ccc(F)cc1,-7%,-1,·,-3%,-18%,·,·
Cc1cc(C)nc(NCC(O)CNc2ccccc2Cl)n1 (stereo unspecified),-27%,-30,?,-23%,?,28µM*,12%
Cc1[nH]n(-c2ccccc2)c(=O)c1C(c1ccccc1[N+](=O)[O-])C(C#N)C#N (stereo unspecified),·,38,14%,·,?,·,·
O=C(COc1ccc(/C=N/NC(=O)c2cc3ccccc3o2)cc1Cl)Nc1ccccc1,?,·,5.6µM*,?,-69%,7µM*,7µM*
SMILES,VACV mCherry inh,HCMV antiviral,HCV inh,VACV Venus inh,FMDV inh,HCV inh confirm,HCV cytotox
Cn1c(SCC(=O)Nc2ccccc2F)nc2c(c1=O)SCC2,-18%,-38,6.3µM*,-21%,-24%,22µM*,-22%
Cc1cccc(C(=O)Nc2nnc(SCc3cc(=O)n4cccc(C)c4n3)s2)c1,i,-18,·,-8%,2%,·,·
Cc1cc(C)cc(-n2c(C)c3c(C)nnc(C)c3c2C)c1,-11%,-32,2.2µM*,-13%,0%,11µM*,-14%
CCOC(=O)c1cc2c(=O)n3ccccc3nc2n(CCCOC)c1=NC(=O)C(C)(C)C,-7%,21,?,-8%,-16%,?,-15%
O=C(NCc1ccccn1)c1nn(-c2ccccc2Cl)nc1CO,-7%,17,·,-6%,-11%,·,·
COc1cc(C)c(C(=O)Oc2cc(C)c(C(=O)O)c(O)c2)c(O)c1,8%,39,0.79µM*,-5%,34%,-10%,-13%
COc1cc(/C=N\NC(=O)CNC(=O)C2COc3ccccc3O2)ccc1O (stereo unspecified),-18%,28,8%,-17%,-22%,·,·
CN(C(=O)CSc1nc2ccccc2n1CC(=O)N(C)C1CCCCC1)c1ccccc1,-14%,-9,·,-5%,-15%,·,·
COc1ccc(-c2noc(CC(=O)N(C)c3cccc(C)c3)n2)cc1,-14%,-13,·,-7%,-26%,·,·
CCN(C[C@H]1N[C@@](Cc2ccccc2)(C(=O)OC)[C@H]2C(=O)N(Cc3ccccc3)C(=O)[C@@H]12)S(=O)(=O)c1ccc(C(F)(F)F)cc1,-12%,-6,7.1µM*,-8%,0%,?,51%
CCOC(=O)[C@]12Cc3cc(OC)ccc3[C@H]1N(CC(=O)OC)C(=O)c1ccccc12,4%,-11,·,-4%,-18%,·,·
CC(C)(c1cc(Cl)c(O)c(CN2CCOCC2)c1)c1cc(Cl)c(O)c(CN2CCOCC2)c1,-20%,-1,3.2µM*,4%,-21%,6.3µM*,45%
O=c1oc(C2(O)CCCCC2)cc2ccc(-c3ccc4[nH]ccc4c3)cc12,0.63µM*,-93*,1.1µM*,-25%,11%,?,-14%
CC1CCCCN1CCNc1nc(=S)[nH]c2ccccc12 (stereo unspecified),i,94,3.5µM*,-10%,17%,-6%,-21%
COc1cc(C2c3c(-c4ccccc4O)n[nH]c3C(=O)N2CCO)ccc1OCc1ccccc1 (stereo unspecified),-14%,-11,·,-10%,-27%,·,·
Cc1cc2c(cc1S(=O)(=O)CCC(=O)N1CCN(c3ccccc3)CC1)OCC(=O)N2,3%,-3,·,0%,-14%,·,·
CC(=O)Nc1cccc(-c2csc(N)n2)c1,-6%,-11,7%,-18%,15%,·,·
